# Screening data from PubChem.
# Sampled rows, rich in hits. Any-hit rate of the full collection: about 3.5%.
# GDH-TPI inh: inhibits GDH-TPI coupling enzymes, artifact for Mtb FBA screen; AID 588335; GDH-TPI coupled enzyme counterscreen, NADH absorbance; inhibition, % at 4.8 µM; hit rate 1.2% among 360,000; in the data active means inhibition above about 30%;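 further: 0% = DMSO wells and 100% = wells lacking the enzyme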
# Rv3671c protease: inhibits the M. tuberculosis serine protease Rv3671c; AID 2606; inhibition, % at 5.96 µM; hit rate 0.048% among 320,000; P9WHR9; in the data active means inhibition above about 38%;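 further: extracellular domain of Rv3671c used as enzyme; 0% = enzyme with DMSO and 100% = no enzyme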
# Mtb UGM inh: blocks M. tuberculosis UGM enzyme; inhibition, % at 10 µM; P9WIQ1; purified UGM, fluorescence polarization probe displacement; hit rate 0.06% among 320,000; AID 504406; in the data active means inhibition above about 10%, passing the limit was not always enough
# Target sequence (P9WIQ1 whole entry, looked up): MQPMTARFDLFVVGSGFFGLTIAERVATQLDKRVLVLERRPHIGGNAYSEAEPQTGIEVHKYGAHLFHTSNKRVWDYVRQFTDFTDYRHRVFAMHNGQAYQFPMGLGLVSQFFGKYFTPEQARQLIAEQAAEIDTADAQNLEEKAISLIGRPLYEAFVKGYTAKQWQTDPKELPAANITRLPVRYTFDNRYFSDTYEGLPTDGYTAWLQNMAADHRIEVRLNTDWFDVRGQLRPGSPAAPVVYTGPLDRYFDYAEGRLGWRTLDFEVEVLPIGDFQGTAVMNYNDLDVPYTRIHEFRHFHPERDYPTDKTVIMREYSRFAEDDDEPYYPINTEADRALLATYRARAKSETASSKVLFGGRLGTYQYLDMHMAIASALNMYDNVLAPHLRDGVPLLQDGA
# FBA Mtb inh: Mtb fructose-bisphosphate aldolase inhibition. P9WQA3. purified M. tuberculosis FBA, fluorescence read-out. inhibition, % at 1 µM. hit rate 2.3% among 360,000. AID 588726; in the data active means inhibition above about 27%;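 further: 0% = vehicle and 100% = reference inhibitor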
# * marks the source's active call; other numbers are inactive results; . = no result shown; + = active, no number.
SMILES,GDH-TPI inh,Rv3671c protease,Mtb UGM inh,FBA Mtb inh
Cc1ccc(/C=N/Nc2nc(C)cc(C)n2)cc1,11,-1,4,2
CCc1cc(=O)oc2c(C)c(OCC(=O)NCCCN3CCOCC3)ccc12,12,-11,-1,19
CN(C)Cc1nnnn1-c1ccccc1,12,-2,3,3
CN(Cc1cnc2nc(N)nc(N)c2n1)c1ccc(C(=O)NC(CCC(=O)O)C(=O)O)cc1C(F)(F)F (centres undefined),21,.,.,33*
NS(=O)(=O)c1cc(C(=O)N=Nc2c(O)[nH]c3ccccc23)ccc1Cl,34*,1,0,2
CCN1Cc2c(/C=C/c3ccccc3)nc3ccc(OC)cc3c2N(c2cccc(Cl)c2)C1,16,-44,4,4
COc1ccc(/C=N/NC(=O)c2nnn(-c3nonc3N)c2-c2cccs2)cc1OC,69*,1,-2,7
O=C(Nc1ccccc1)Nc1cccc2ccccc12,13,2,-1,7
N#Cc1nc(-c2ccccc2)oc1NCC1CCCO1 (centres undefined),6,-2,0,171*
CCCCc1cc(=O)oc2c(CN3CCN(C)CC3)c(O)ccc12,21,-2,0,+
O=C(N/N=C/c1cccnc1)/C(=C\c1cccs1)NC(=O)c1ccccc1,47*,-3,0,-1
COc1ccc2c(c1OC)C(=O)OC2CC(=O)c1ccc(N(C)C)cc1 (centres undefined),31*,1,-1,-8
O=C(CSC(=S)N1CCCC1)N/N=C/c1c(O)[nH]c(=S)[nH]c1=O,46*,-31,1,6
O=c1[nH][nH]c(C(F)(F)F)c1C=Nc1ccccc1,1,6,1,1
Cc1onc(-c2c(Cl)cccc2Cl)c1C(=O)Nc1ccc(N2CCOCC2)cc1,-10,-6,-2,-1
Cc1cc(=O)oc2c(C)c(OC(C)C(=O)NCC(O)c3ccccc3)ccc12 (centres undefined),9,-1,2,20
Cc1cc(N(CCCl)CCCl)ccc1/C=N/NC(=O)c1ccco1,49*,1,-2,0
COc1cc2ccccc2cc1C(=O)N1CCN(C(C)=O)CC1,6,2,3,1
CCOCCC(=O)Nc1ccc2c(c1)c(=O)n(C)n2CC=C(C)C,12,.,.,+
Cc1ccc(/C=N/NC(=O)c2c[nH]c3ccccc23)o1,59*,6,0,-6
c1coc(-c2nc(-c3ccco3)c(-c3ccco3)nc2-c2ccco2)c1,28,8,0,32*
NC(Cc1ccc(C(F)(F)F)cc1)c1csc(Nc2ccc(C(=O)NCc3ccco3)cn2)n1 (centres undefined),13,.,.,1
Cc1c(OC(C)C(=O)NCCN2CCOCC2)ccc2c3c(c(=O)oc12)CCC3 (centres undefined),-1,-7,1,25
O=C(Nc1cccc(/C=C/c2nc3ccccc3c(=O)[nH]2)c1)c1ccccc1Cl,49*,-104,-1,-2
Cc1ccsc1/C=C(\CC(=O)O)c1nc2ccccc2o1,44*,-1,0,3
SMILES,GDH-TPI inh,Rv3671c protease,Mtb UGM inh,FBA Mtb inh
O=[N+]([O-])c1ccccc1C(=Nc1ccccc1)c1c(O)cc(O)cc1O,32*,.,.,0
CC(=O)c1ccc(N2CCN(C(=O)CCC(=O)Nc3ccc4nc(N5CCN(C)CC5)cc(C)c4c3)CC2)cc1,26,-4,6,5
C=CCc1c(C)nc(C)nc1N/N=C/c1ccc(F)cc1,32*,-3,1,-1
COc1ccc(N2CCN(C(=O)/C=C/[C@H]3O[C@@H](n4ccc(=O)[nH]c4=O)[C@H](O)[C@@H]3O)CC2)cc1,.,.,.,-1
COc1cccc(-c2cc(C(=O)N3CCCCC3C)no2)c1 (centres undefined),-9,2,-3,-1
C=CCNC(=O)/C(C#N)=C/c1c(N2CC(C)OC(C)C2)nc2ccccn2c1=O (centres undefined),4,-8,1,126*
Cc1cc(/C=C(/C#N)C(=O)O)c(C)n1-c1cccc2ccccc12,41*,0,0,6
Cc1ccc(-c2cc(C(=O)N3CC(C)OC(C)C3)c3ccccc3n2)o1 (centres undefined),12,-2,-1,146*
N#Cc1nc(-c2ccccc2)oc1N1CCCCC1,23,-2,1,+
Cc1cc(=O)oc2cc(OCC(=O)c3ccccc3)ccc12,9,7,0,5
CCNc1c(NS(=O)(=O)c2ccc(F)c(Cl)c2)c(=O)oc2ccccc12,3,-5,1,-7
COc1ccc2cc3cc(C(=O)N(C)C4CCCCC4)oc3nc2c1,39*,-7,-7,24
O=C(N/N=C/c1cccc([N+](=O)[O-])c1)c1ccc(CN2CCOCC2)cc1,2,-1,2,1
Cc1cc(OCC(=O)NC(C)C)cc(C)c1Cl,1,-4,2,-3
COc1cc(/C=N/NC(=O)C2COc3ccccc3O2)ccc1O (centres undefined),19,-17,1,1
CCn1nc([N+](=O)[O-])c(C(C#N)c2nc3ccccc3n2C)c(Cl)c1=O (centres undefined),3,-3,4,-10
COc1ccc(-c2ccnc3c(C#N)cnn23)cc1,13,2,-1,171*
O=C(/C=C/c1ccco1)NC(=S)Nc1cc(-c2nc3ccccc3s2)ccc1Cl,10,-29,0,2
COc1ccccc1C(=O)NC(=O)CSc1nnc(SC)s1,2,5,0,1
O=C(/C=C/Nc1ccccc1C(=O)O)c1cccs1,5,-1,-3,4
CCOC(=O)c1cnn2c(C(F)(F)F)cc(-c3cn(C)nc3C)nc12,21,0,-1,72*
CCn1c(NC(=O)c2cccs2)nc2ccccc21,36*,7,-2,1
CCOc1cc(N2CCOCC2)c(OCC)cc1NC(=O)COC(=O)CCOc1cc(C)ccc1C,-8,4,1,1
CCN(CC)C(=O)c1cc2c(=O)n3ccccc3nc2s1,24,2,-2,186*
CCn1c(=S)sc2c(=O)n(CC(=O)Nc3ccccc3C(F)(F)F)c(C)nc21,-2,18,4,1
SMILES,GDH-TPI inh,Rv3671c protease,Mtb UGM inh,FBA Mtb inh
CS(=O)(=O)c1ccc(Cl)c(NC(=O)CSc2n[nH]c(-c3cccs3)n2)c1,-1,-8,1,-4
COc1ccc(N=Cc2ccc(N(CCC#N)CCC#N)cc2)cc1,49*,.,.,-3
CCOC(=O)[C@H]1[C@H]2COc3ccc(OC)cc3[C@@H]2N2C(=O)CN(Cc3ccccc3)C(=O)[C@@]12C,11,-1,3,3
Nc1ncc(-c2ccc([N+](=O)[O-])cc2)cn1,54*,-18,-2,-1
CC(C)Sc1nc2c(cnn2-c2ccc(Cl)cc2)c(=O)[nH]1,-1,-13,-1,0
O=C(N/N=C/c1ccsc1)c1cc(-c2cccs2)nc2ccccc12,3,-31,-2,5
C#CCn1c(O)c(N=NC(=O)C(O)c2ccccc2)c2ccccc21 (centres undefined),31*,1,2,0
Cc1cc(NCCCn2ccnc2)n2c(nc3ccccc32)c1C#N,9,-2,5,70*
COc1ccc(NC(=O)/C(=C/c2cccs2)NC(=O)c2ccco2)cc1,45*,3,-3,3
